Screening results from PubChem.
Calb FLC – C. albicans growth inhibition with fluconazole, primary screen, CaCi-2 strain, Alamar Blue fluorescence; AID 1979, 2009; C. albicans CaCi-2 (fluconazole-resistant clinical isolate) + fluconazole, 48 h; growth inhibition, % (test concentration not listed); hit rate 0.57% among 300,000;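 active = growth inhibition above about 58% in most replicates, limit read from the data, passing the limit was not always enough; inconclusive = exactly half the replicates above a set limit; inactive = most replicates below a set limit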;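 note: all wells also contain fluconazole at 8 µg/ml as a sub-toxic cotreatment; 0% = median of DMSO wells and 100% = median of geldanamycin control wells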
Mdm2-MdmX inh – inhibitors of human Mdm2-MdmX association, primary screen, cell-based, luminescence, split luciferase, SaOS-2, uHTS | inhibition, % at 8 µM | Protein Mdm4 (Homo sapiens) + E3 ubiquitin-protein ligase Mdm2 (Homo sapiens), … | SaOS-2 split-luciferase Mdm2/MdmX complementation | hit rate 3% among 330,000;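 active = inhibition of at least 50% at 8 µM in the primary screen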
Target sequence (O15151 whole entry, looked up): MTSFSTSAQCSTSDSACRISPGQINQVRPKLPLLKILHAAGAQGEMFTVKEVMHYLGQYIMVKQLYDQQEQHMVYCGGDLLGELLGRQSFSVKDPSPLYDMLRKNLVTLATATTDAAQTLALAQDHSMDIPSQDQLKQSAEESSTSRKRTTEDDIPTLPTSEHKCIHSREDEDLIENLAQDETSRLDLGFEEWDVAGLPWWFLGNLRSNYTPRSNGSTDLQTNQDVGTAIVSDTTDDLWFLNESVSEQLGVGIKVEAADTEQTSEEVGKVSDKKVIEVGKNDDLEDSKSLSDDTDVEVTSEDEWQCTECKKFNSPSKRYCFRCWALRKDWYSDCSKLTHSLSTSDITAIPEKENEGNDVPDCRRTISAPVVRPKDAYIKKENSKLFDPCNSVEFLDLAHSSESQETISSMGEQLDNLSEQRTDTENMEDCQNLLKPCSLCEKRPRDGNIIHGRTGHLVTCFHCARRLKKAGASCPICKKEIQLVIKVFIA
Target sequence (Q00987 whole entry, looked up): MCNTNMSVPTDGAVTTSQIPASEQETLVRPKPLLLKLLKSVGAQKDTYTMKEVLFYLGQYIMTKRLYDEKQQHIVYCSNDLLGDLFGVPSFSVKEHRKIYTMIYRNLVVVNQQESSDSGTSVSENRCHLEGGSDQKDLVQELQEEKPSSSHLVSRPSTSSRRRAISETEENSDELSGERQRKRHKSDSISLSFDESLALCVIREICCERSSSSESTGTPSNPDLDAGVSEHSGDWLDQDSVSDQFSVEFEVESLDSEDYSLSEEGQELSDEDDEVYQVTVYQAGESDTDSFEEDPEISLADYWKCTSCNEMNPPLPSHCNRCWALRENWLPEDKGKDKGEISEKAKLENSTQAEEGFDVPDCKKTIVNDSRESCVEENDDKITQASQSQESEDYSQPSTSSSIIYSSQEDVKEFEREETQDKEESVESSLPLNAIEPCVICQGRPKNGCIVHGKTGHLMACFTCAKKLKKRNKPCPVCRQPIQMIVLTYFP
MPTP block – mitochondrial permeability transition pore inhibitors, primary screen, biochemical, isolated mouse mitochondria, absorbance. Ca2+ swelling absorbance, 30 min. inhibition, % at 10 µM. hit rate 1.4% among 360,000;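 active = inhibition of 50% or more, scaled per plate between neutral and stimulator controls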;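 note: 0% = DMSO wells given calcium and 100% = 1 mM EGTA wells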
Beta apoptosis – inhibitors of cytokine-induced beta cell apoptosis, primary screen, luminescence; INS-1E cytokine-induced death, ATP luminescence, 48 h; percent of positive-control rescue, neutral wells zero; AID 435005, 2010; protection from apoptosis, % (concentration not given with the values); hit rate 0.8% among 300,000;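 active = Every replicate reaches about 75%, or at least half do and their mean reaches it too, limit read from the data; inconclusive = At least half of replicates reach the limit but their mean does not; inactive = Under half of replicates reach the limit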;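 note: 0% = cytokine-treated negative control wells and 100% = positive control rescue; higher means more ATP so stronger rescue from cytokine killing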
CSC inhib – cancer stem cell viability inhibitors, primary screen, luminescence; cancer stem cell-like cells viability; hit rate 1.1% among 300,000; AID 2717, 2010; inhibition, % at 7.5 µM; in the data active = inhibition above about 75%; inconclusive = no clear call, values can overlap the other calls; tested in HMLE shEcad cells
MPTP counter – fluorescence retest of MPTP screen hits in isolated mitochondria, single concentration | membrane potential, Rhodamine 123 fluorescence | shares compounds with MPTP block | AID 624504, 2012 | hit rate 78% among 5,000 | inhibition, % at 10 µM; in the data active = inhibition above about 22%;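 note: 0% = DMSO vehicle and 100% = positive control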
MPTP swell DR – mitochondrial permeability transition pore inhibitors, dose response, biochemical, absorbance, uHTS hits. shares compounds with MPTP block. isolated mitochondria swelling. IC50, µM. hit rate 58% among 780. AID 651561, 2012; in the data active = IC50 below about 20 µM
MPTP cs DR – fluorescent counter-screen in isolated mitochondria, dose response, counter-screen for MPTP inhibitor project, biochemical, fluorescence, uHTS hits. shares compounds with MPTP block. hit rate 49% among 780. isolated mitochondria counterscreen, fluorescence read-out. IC50, µM. AID 651564, 2012; in the data active = IC50 below about 80 µM
The depositor's hits bear a star; i = inactive; u = inconclusive; x = no result shown. In the library only some 4.8% were active in any assay of this set; here they are far more common.

SMILES | Calb FLC | Mdm2-MdmX inh | MPTP block | Beta apoptosis | CSC inhib | MPTP counter | others
CCc1ccccc1NC(=O)c1cc(-c2cccc(O)c2)on1 | 0.1 | -6.8 | 102.3* | -2.3 | 6.3 | 5.5 | MPTP swell DR=2.09*;MPTP cs DR=>80
Cc1ccc(CNC(=O)C2CCCN(c3nc4ccsc4c(=O)s3)C2)cc1 (stereo not given) | 0.0 | 17.6 | 0.6 | 5.8 | -6.0 | x
Clc1ccc(/C=C/c2nc3ccccc3[nH]2)cc1 | -3.8 | -76.7 | 80.1* | 31.0 | 76.0* | 84.7*
O=C(Nc1ccc(F)cc1)c1ccccc1F | -2.4 | 27.0 | -1.5 | 3.2 | 6.7 | x
O=C(CN1C(=O)c2ccccc2C1=O)Nc1cccc2cccnc12 | -0.1 | 24.9 | 0.7 | x | -1.1 | x
Cc1cccc(Oc2cc(NC(=O)c3ccccc3)cc([N+](=O)[O-])c2)c1 | -0.2 | 15.9 | 67.9* | 100.1* | 55.2 | 81.0*
Cc1ccccc1OCc1nc2ccccc2c(=O)n1/N=C/c1cn[nH]c1-c1ccccc1 | 2.6 | 13.9 | 0.8 | 0.0 | 25.3 | x
Cc1c(C(C)C)c(=O)n(-c2ccc(S(=O)(=O)NC3CCCCC3)cc2)n1C | -8.0 | -0.4 | 32.7 | 57.4 | -15.5 | x
COc1ccccc1N1CCN(CC(=O)Nc2ccccc2C(=O)NC(C)c2ccccc2)CC1 (stereo not given) | x | -24.9 | -0.3 | -0.5 | -8.2 | x
O=C(Nc1ccccc1)Nc1nnc(/C=C/c2ccccc2Cl)s1 | 8.0 | 10.9 | 86.0* | 2.6 | 8.9 | 43.0*
Cc1ccc(CNc2nc(C)nc3sc4c(c23)CCC4)cc1 | 22.9 | -4.3 | 61.8* | 70.9 | 8.9 | 81.4*
CCC(C(=O)OCC(=O)Nc1cc(Cl)cc(Cl)c1)c1ccccc1 (stereo not given) | 0.3 | -21.6 | 82.4* | 8.0 | 8.9 | 90.2*
c1ccc(COc2ccc(OCCCCN3CCCCC3)cc2)cc1 | -3.9 | -15.6 | 74.1* | -0.5 | 19.1 | -0.5 | MPTP swell DR=6.71*;MPTP cs DR=19.4*
COc1cccc(/C=C/C(=O)Nc2cccc(C(C)=O)c2)c1OC | 23.9 | -19.9 | -0.7 | -4.9 | -2.3 | x
CCc1nc2c(OCc3ccccc3C)cccn2c1N(C)C(=O)c1ccc(C)cc1 | x | x | -0.1 | x | x | x
CCc1ccc(C(O)c2ncc(-c3ccccc3OC)[nH]2)cc1 (stereo not given) | x | x | 1.3 | x | x | x
O=C(Nc1ccccc1)Nc1cc([N+](=O)[O-])ccc1F | 7.6 | 2.4 | 62.9* | -1.9 | -5.2 | 90.9*
CCOC(=O)c1c(NC(=O)CSc2ncccn2)sc2c1CC(C)(C)NC2(C)C | 10.5 | 35.2 | -0.1 | -7.2 | -16.6 | x
COC(=O)c1ccccc1COc1cccn2c(N(C)CC3CC3)c(C)nc12 | x | x | 66.8* | x | x | 96.6*
CC(=O)c1c(C)[nH]c(C(=O)OCC(=O)Nc2cc(Cl)ccc2[N+](=O)[O-])c1C | 8.7 | 31.3 | 94.5* | 39.6 | 3.1 | 82.2*
OC(c1ccc(-c2ccccc2)cc1)c1ncc(-c2ccc(F)cc2)[nH]1 (stereo not given) | x | x | 3.4 | x | x | x
CCCCCCCCCCCC(=O)c1c(O)cccc1O | 1.2 | 17.5 | 65.6* | -1.6 | -5.0 | 56.2*
Clc1ccc(OCCN2CCN(c3ncnc4sccc34)CC2)cc1 | 99.7* | 16.7 | 100.1* | 106.0* | 18.5 | 101.5*
C=CCNc1ncnc2c1ncn2[C@H]1CN(Cc2ccc(-c3ccccc3)cc2)C[C@@H](CO)O1 | x | x | 0.2 | x | x | x
O=S(=O)(NCc1ccncc1)c1ccc(Br)s1 | 9.9 | 14.1 | 62.7* | 115.9* | 4.9 | 96.5*
SMILES | Calb FLC | Mdm2-MdmX inh | MPTP block | Beta apoptosis | CSC inhib | MPTP counter | others
COc1cccc(C(=O)Nc2cc(C)on2)c1 | x | x | -0.8 | x | x | x
Cc1cc([N+](=O)[O-])ccc1NC(=O)Nc1ccccc1F | -9.8 | 27.4 | 93.1* | 24.1 | 23.9 | 92.3*
Cc1ccc(NC(=S)Nc2ccc(Br)cc2)cc1 | -0.8 | -20.4 | 43.6 | 2.2 | x | x
Cc1ccc(NC(=O)Cc2nn(C)c(=O)c3ccccc23)cc1F | -4.4 | 20.3 | 58.6* | 86.4* | -9.5 | 80.4*
O=C(Nc1ccc(S(=O)(=O)N2CCOCC2)cc1)c1cc(-c2ccccc2O)n[nH]1 | 0.1 | 1.2 | 46.4 | -4.1 | 1.8 | x
CC1(C)CCCC2(C)C1CCC1(C)OC(=O)CCC12 (stereo not given) | x | x | -2.3 | x | x | x
S=C(NCCCc1ccccc1)Nc1ccccc1 | -37.2 | 3.8 | 0.2 | 0.9 | 2.9 | x
CC(=O)CCS(=O)(=O)c1ccc(Oc2ccc(S(=O)(=O)CCC(C)=O)cc2)cc1 | 2.3 | 38.2 | 58.1* | -30.3 | -13.3 | 16.3 | MPTP swell DR=i;MPTP cs DR=58.6*
Cc1cnc(-c2nc3ccccc3n2C(C(=O)Nc2c(C)cccc2C)C2CC2)cn1 (stereo not given) | x | x | -1.2 | x | x | x
O=C(NC(=S)Nc1cccc(C(F)(F)F)c1)c1ccc2nonc2c1 | 11.8 | 12.3 | 72.9* | 3.6 | 11.3 | 80.5*
Cn1nccc1NS(=O)(=O)c1ccc(NC(=O)C(F)(F)F)cc1 | -3.0 | 30.0 | 0.9 | 0.8 | -13.4 | x
Cc1ccnc(SCC(=O)Nc2sc3c(c2C#N)CCCC3)n1 | -5.2 | -1.3 | 100.4* | 106.3* | 15.5 | 125.0*
Cc1c(C(C)C)c(=O)n(-c2ccc(S(=O)(=O)NCc3ccccc3)cc2)n1C | 11.1 | 22.6 | 96.0* | 105.0* | -0.2 | 82.6*
CC(=O)c1cccc(S(=O)(=O)Nc2ccc3nc(C)sc3c2)c1 | 9.4 | 17.4 | 91.3* | 17.2 | -2.1 | 57.4*
CN(C)S(=O)(=O)c1ccc(Nc2nc(C3CC3)nc3c2nnn3Cc2ccccc2Cl)cc1 | 3.0 | 18.9 | 62.2* | 87.9* | x | 28.9*
O=C(Nc1nc2ccc(F)cc2s1)C1=COCCO1 | -3.1 | 10.6 | 0.2 | 12.5 | 16.4 | x
Cc1onc(-c2c(F)cccc2Cl)c1C(=O)OCc1cnc(Cl)s1 | 39.0 | 22.6 | 52.2* | 2.2 | -8.8 | 5.5 | MPTP swell DR=i;MPTP cs DR=65.7*
COc1ccc(N(C(=O)c2cnccn2)C(C(=O)NC2CCCCC2)c2ccc(Cl)cc2)cc1 (stereo not given) | 0.7 | -2.0 | -1.6 | 1.3 | x | x
Cc1ccc(NC(=O)Nn2cnnc2)cc1Cl | 8.7 | 4.4 | -0.9 | -4.2 | x | x
O=S(=O)(c1ccc(NC(=S)N/N=C/c2ccc(N3CCOCC3)cc2)cc1)N1CCOCC1 | 1.5 | -4.4 | 0.5 | 9.5 | -1.0 | x
O=C(CNc1cccc(S(=O)(=O)N2CCCCC2)c1)Nc1ccc(C(F)(F)F)cc1 | x | x | 81.0* | x | x | 76.4*
CS(=O)(=O)c1ncc(Cl)c(C(=O)Nc2ccc3ccccc3c2)n1 | -7.2 | x | 8.4 | x | x | x
COc1ccc(-c2csc(NC(C)=O)n2)cc1OC | 3.9 | 1.7 | -0.2 | -5.2 | 2.1 | x
